Assay results reported in the supplement of paper PMC10849652.
The full data set covers some 7,900 targets. This sample favours those with a hit. About 0.6% of all pairs of compound and target were hits. Values without a mark were called inactive.

Legend:
Assay in all cases: log2 fold change, soluble protein after heating vs DMSO (PISA); higher = thermal stabilisation; K562 cells, 10 uM, 30 min; active = over 0.2 and 3.5 SD of the protein, either way, in both replicates (recomputed)
[1] = compound: C1COCCN1CCN2C3=CC=CC=C3N=C2NC(=O)C4=CC(=CC=C4)[N+](=O)[O-] [IRAK-1-4 Inhibitor I]
Summary of the method: (§1)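 Values are thermal stability changes relative to control samples and are taken from duplicates. They are stated as log2 fold changes. Before quantification by TMTpro 16plex LC-MS/MS with equalised channel sums, K562 cells at 2×10^6 cells/mL were treated with 10 μM compound for 30 min, heated in aliquots for 3 min across 48°C-58°C, pooled, extracted in PBS with 0.5% NP-40 at 4°C, and centrifuged at 21,000xg for 90 min to give the soluble supernatant.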

[2] = compound: C=CC(=O)N1CCC[C@@H](n2nc(-c3ccc(Oc4ccccc4)cc3)c3c(N)ncnc32)C1 [ibrutinib]
Summary of the method: as §1

[3] = compound: CC(=O)c1cnc2ccc(-c3cc(Cl)c(O)c(Cl)c3)nc2c1N[C@H]1CC[C@H](CN(C)C)CC1
Summary of the method: as §1

[4] = compound: CC(C)(C)Cn1c(N)nc2ccc(-c3[nH]c(C(C)(C)C)nc3-c3ccc(F)cc3)nc21 [ralimetinib]
Summary of the method: as §1

[5] = compound: CC(C)(O)CC(=O)NCCn1ccc2ncnc(Nc3ccc(Oc4cccc(C(F)(F)F)c4)c(Cl)c3)c21
Summary of the method: as §1

[6] = compound: CC(C)C1=C2N=C(C=C(N2N=C1)NCC3=CC=CC=C3)NCCCCCCN
Summary of the method: as §1

[7] = compound: CC(C)C[C@@H](C=O)NC(=O)[C@H](CC(C)C)NC(=O)[C@H](CC(C)C)NC(=O)OCc1ccccc1
Summary of the method: as §1

[8] = compound: CC(C)N(C[C@H]1O[C@@H](n2cnc3c(N)ncnc32)[C@H](O)[C@@H]1O)[C@H]1C[C@@H](CCc2nc3cc(C(C)(C)C)ccc3[nH]2)C1 [pinometostat]
Summary of the method: as §1

[9] = compound: CC1=C(C(CC(=O)N1)C2=CC=C(C=C2)C(F)(F)F)C(=O)NC3=C(C=C4C(=C3)C=NN4)F
Summary of the method: as §1

[10] = compound: CC1=C(C2=C(C=C1)C(=O)C3=CC=CC=C3N2CCCN)C
Summary of the method: as §1

[11] = compound: CC1=C(C=C(C=C1)NC(=O)C2=CC(=CC=C2)C(C)(C)C#N)NC3=CC4=C(C=C3)N=CN(C4=O)C
Summary of the method: as §1

[12] = compound: CC1=C(C=C(C=C1)NC(=O)C2=CC(=CC=C2)N(C)C)NC(=O)C3=CC=C(C=C3)O
Summary of the method: as §1

[13] = compound: CC1=CC=C(C=C1)SC2=C3C=C(SC3=CN=C2)C(=O)N
Summary of the method: as §1

[14] = compound: CC1=NC(=CC=C1)C2=C(N=C(N2)C(C)(C)C)C3=CC4=NC=CN=C4C=C3
Summary of the method: as §1

[15] = compound: CCCCN(Cc1ccc(C(=O)NO)cc1)C(=O)Nc1ccccc1 [Nexturastat A]
Summary of the method: as §1

[16] = compound: CCCS(=O)(=O)Nc1ccc(F)c(C(=O)c2c[nH]c3ncc(-c4ccc(Cl)cc4)cc23)c1F [vemurafenib]
Summary of the method: as §1

[17] = compound: CCCS(=O)(=O)Nc1ccc(F)c(C(=O)c2c[nH]c3ncc(Cl)cc23)c1F
Summary of the method: as §1

[18] = compound: CCCc1cc(C)[nH]c(=O)c1CNC(=O)c1cc(-c2ccnc(N3CCN(C)CC3)c2)cc2c1cnn2C(C)C
Summary of the method: as §1

[19] = compound: CCN(CC)Cc1ccc2cc(COC(=O)Nc3ccc(C(=O)NO)cc3)ccc2c1 [givinostat]
Summary of the method: as §1

[20] = compound: CCN(CCCOc1ccc2c(Nc3cc(CC(=O)Nc4cccc(F)c4)[nH]n3)ncnc2c1)CCOP(=O)(O)O [barasertib]
Summary of the method: as §1

Sequence of UniProt P07686 (P07686 whole entry, looked up): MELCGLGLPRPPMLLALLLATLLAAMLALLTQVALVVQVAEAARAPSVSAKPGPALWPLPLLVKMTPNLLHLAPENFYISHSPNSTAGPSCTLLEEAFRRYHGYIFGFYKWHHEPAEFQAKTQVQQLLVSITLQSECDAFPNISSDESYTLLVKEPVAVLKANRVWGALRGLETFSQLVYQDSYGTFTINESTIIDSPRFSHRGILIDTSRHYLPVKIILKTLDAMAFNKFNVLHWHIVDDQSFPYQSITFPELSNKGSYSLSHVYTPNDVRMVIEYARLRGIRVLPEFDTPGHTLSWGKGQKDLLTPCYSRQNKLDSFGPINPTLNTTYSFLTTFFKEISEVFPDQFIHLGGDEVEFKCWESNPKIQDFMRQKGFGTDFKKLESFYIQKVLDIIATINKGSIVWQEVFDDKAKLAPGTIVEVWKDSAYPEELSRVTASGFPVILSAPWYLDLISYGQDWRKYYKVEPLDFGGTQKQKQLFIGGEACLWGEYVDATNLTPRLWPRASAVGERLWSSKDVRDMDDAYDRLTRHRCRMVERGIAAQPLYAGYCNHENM
Sequence of UniProt O95363 (O95363 whole entry, looked up): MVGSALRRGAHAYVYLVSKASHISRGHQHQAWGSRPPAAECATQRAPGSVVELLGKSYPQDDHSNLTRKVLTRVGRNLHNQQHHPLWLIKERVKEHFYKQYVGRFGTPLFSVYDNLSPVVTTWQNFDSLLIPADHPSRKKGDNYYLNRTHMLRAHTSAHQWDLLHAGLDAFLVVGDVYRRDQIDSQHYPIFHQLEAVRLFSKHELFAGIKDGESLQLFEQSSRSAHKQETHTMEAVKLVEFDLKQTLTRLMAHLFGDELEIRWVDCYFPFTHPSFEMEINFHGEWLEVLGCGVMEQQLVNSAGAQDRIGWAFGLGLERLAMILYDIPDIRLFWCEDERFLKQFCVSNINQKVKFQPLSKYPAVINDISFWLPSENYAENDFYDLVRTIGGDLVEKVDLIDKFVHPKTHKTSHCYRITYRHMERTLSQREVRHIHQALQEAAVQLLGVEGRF
Sequence of UniProt P05362 (P05362 whole entry, looked up): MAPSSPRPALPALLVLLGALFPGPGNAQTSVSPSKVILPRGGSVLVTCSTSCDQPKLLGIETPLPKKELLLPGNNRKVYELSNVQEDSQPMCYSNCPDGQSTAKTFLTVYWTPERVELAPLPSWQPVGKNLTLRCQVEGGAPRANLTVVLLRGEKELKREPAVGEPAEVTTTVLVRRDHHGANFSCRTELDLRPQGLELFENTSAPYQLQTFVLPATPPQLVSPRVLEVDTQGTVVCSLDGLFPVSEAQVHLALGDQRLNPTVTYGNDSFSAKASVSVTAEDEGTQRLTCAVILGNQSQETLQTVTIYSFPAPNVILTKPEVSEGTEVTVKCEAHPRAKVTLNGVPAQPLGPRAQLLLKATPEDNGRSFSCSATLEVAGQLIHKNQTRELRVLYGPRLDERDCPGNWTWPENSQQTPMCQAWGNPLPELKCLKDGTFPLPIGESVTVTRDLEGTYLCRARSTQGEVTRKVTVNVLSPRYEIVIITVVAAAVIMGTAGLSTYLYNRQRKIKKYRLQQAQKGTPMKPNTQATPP
Sequence of UniProt P30519 (P30519 whole entry, looked up): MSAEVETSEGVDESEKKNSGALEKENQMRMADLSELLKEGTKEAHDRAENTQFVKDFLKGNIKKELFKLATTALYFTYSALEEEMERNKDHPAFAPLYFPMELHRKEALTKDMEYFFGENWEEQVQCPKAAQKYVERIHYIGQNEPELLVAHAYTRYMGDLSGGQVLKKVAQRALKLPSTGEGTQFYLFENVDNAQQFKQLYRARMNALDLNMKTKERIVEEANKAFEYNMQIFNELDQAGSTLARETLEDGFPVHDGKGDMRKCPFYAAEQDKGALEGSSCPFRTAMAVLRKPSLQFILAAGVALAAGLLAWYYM
Sequence of UniProt Q9NRD1 (Q9NRD1 whole entry, looked up): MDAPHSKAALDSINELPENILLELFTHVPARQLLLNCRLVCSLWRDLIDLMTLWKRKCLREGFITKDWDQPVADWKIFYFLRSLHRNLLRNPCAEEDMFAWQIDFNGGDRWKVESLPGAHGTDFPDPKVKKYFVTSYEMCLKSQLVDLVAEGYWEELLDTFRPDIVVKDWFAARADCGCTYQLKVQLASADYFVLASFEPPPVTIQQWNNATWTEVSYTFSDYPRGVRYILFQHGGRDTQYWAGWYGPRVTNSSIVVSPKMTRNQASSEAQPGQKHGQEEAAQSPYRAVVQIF
Sequence of UniProt Q8WXD5 (Q8WXD5 whole entry, looked up): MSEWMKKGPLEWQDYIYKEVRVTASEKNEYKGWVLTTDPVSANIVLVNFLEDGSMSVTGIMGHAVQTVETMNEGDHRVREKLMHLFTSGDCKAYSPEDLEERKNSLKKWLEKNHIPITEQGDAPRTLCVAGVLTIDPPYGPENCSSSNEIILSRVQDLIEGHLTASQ
Sequence of UniProt O15347 (O15347 whole entry, looked up): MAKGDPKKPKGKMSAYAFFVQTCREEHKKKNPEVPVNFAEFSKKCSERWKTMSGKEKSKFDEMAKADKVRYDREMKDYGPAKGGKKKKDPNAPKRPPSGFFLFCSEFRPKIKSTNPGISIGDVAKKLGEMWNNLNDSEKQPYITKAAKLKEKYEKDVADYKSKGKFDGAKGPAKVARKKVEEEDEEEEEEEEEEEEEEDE
Sequence of UniProt Q9P2D3 (Q9P2D3 whole entry, looked up): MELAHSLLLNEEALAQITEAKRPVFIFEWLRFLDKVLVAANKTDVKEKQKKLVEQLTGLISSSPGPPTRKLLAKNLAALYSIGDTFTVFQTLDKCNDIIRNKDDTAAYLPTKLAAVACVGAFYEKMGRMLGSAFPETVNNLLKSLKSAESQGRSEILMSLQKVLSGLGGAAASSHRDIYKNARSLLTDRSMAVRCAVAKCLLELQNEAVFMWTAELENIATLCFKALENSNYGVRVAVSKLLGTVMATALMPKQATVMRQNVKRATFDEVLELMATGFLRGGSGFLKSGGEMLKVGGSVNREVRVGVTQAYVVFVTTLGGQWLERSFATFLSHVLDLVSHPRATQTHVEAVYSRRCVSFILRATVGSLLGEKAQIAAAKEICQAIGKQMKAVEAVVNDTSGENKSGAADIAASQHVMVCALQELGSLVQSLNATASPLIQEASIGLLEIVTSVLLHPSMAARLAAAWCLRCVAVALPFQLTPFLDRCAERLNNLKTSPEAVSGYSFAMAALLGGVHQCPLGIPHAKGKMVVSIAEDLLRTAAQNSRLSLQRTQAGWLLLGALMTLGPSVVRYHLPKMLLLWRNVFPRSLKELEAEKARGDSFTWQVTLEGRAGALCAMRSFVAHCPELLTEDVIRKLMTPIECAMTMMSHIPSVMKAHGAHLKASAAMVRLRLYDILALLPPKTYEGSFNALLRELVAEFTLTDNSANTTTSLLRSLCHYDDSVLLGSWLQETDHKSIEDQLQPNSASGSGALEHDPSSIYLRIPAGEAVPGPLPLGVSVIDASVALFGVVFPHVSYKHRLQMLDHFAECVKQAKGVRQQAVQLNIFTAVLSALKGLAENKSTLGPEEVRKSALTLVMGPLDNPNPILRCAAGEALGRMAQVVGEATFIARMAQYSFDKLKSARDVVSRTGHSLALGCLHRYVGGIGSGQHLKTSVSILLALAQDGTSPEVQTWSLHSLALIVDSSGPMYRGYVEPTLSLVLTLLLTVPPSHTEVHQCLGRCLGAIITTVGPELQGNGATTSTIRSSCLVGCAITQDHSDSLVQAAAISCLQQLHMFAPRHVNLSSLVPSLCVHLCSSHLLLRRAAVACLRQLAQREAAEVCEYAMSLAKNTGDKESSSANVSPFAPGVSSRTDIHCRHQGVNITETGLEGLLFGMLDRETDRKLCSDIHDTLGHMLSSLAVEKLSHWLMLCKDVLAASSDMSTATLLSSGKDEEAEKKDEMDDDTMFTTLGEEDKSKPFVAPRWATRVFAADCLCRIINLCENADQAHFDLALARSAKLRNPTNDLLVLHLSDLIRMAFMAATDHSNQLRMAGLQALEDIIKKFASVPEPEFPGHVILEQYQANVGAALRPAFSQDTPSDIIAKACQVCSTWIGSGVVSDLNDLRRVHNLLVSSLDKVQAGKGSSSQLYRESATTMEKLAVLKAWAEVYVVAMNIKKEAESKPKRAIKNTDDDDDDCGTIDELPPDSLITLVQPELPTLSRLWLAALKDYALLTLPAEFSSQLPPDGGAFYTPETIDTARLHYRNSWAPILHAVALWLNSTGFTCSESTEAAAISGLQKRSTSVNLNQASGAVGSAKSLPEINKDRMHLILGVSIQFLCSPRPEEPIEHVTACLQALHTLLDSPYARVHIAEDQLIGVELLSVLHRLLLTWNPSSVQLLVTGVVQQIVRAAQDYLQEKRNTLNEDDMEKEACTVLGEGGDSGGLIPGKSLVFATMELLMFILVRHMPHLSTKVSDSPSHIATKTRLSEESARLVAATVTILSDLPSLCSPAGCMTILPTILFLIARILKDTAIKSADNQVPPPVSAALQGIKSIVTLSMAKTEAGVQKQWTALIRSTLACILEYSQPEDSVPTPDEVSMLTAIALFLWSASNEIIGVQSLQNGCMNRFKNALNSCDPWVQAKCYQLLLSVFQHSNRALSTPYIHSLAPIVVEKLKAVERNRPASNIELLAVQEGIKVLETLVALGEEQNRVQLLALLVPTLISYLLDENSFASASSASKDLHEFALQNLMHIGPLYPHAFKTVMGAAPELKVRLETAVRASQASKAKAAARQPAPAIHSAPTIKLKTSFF
Sequence of UniProt P15104 (P15104 whole entry, looked up): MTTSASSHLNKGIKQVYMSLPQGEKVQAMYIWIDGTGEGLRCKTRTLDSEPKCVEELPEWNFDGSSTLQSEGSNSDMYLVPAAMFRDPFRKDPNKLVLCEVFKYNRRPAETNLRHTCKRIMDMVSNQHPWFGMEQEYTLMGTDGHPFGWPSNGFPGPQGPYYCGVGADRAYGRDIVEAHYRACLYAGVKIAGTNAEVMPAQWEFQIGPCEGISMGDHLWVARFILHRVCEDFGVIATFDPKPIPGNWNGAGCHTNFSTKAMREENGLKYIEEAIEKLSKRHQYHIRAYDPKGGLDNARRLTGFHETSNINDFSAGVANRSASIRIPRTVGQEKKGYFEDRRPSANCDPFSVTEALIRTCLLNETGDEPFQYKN

Target | log2 fold change [1] | log2 fold change [2] | log2 fold change [3] | log2 fold change [4] | log2 fold change [5] | log2 fold change [6] | log2 fold change [7] | log2 fold change [8] | log2 fold change [9] | log2 fold change [10] | log2 fold change [11] | log2 fold change [12] | log2 fold change [13] | log2 fold change [14] | log2 fold change [15] | log2 fold change [16] | log2 fold change [17] | log2 fold change [18] | log2 fold change [19] | log2 fold change [20]
FBXO6 (UniProt Q9NRD1) | -0.015 | 0.015 | -0.068 | 0.004 | -0.127 | 0.437 (active) | -0.046 | -0.021 | -0.043 | 0.068 | 0.006 | 0.006 | 0.048 | 0.026 | -0.04 | 0.044 | 0.014 | -0.01 | -0.093 | -0.008
HEXB (UniProt P07686) | 0.06 | 0.004 | 0.003 | -0.068 | -0.004 | -0.14 | 0.003 | -0.025 | -0.015 | -0.03 | 0 | 0.029 | 0.028 | 0.022 | -0.078 | -0.003 | -0.001 | -0.019 | -0.016 | -0.015
ICAM1 (UniProt P05362) | 0.056 | 0.042 | -0.039 | -0.02 | 0.002 | 0.157 | -0.001 | -0.009 | -0.028 | 0.045 | -0.055 | 0.016 | 0.033 | -0.016 | 0.02 | 0.018 | -0.034 | 0.001 | -0.014 | -0.021
GEMIN6 (UniProt Q8WXD5) | 0.035 | 0.021 | 0.016 | 0.188 | -0.03 | -0.012 | -0.226 | 0.046 | -0.004 | 0.03 | -0.049 | -0.05 | 0.014 | 0.015 | 0.134 | 0.073 | -0.001 | 0.008 | -0.088 | -0.053
HMOX2 (UniProt P30519) | -0.061 | -0.035 | -0.092 | 0.081 | 0.031 | 0.08 | 0.028 | 0 | -0.016 | 0.012 | 0 | -0.06 | 0.036 | -0.019 | -0.023 | 0.034 | 0.012 | 0.097 | 0.015 | 0.042
FARS2 (UniProt O95363) | 0 | -0.038 | -0.05 | -0.004 | -0.028 | -0.182 | -0.001 | 0.002 | -0.003 | -0.018 | 0.012 | -0.015 | -0.032 | 0.078 | 0.044 | 0.032 | 0.01 | -0.087 | -0.019 | 0.035
HEATR5B (UniProt Q9P2D3) | -0.002 | 0.017 | 0.014 | 0.04 | -0.021 | -0.063 | 0.023 | 0.008 | 0.022 | 0.01 | 0.013 | 0.005 | 0.03 | 0.022 | 0.219 (active) | 0.019 | -0.014 | -0.024 | 0.07 | 0
HMGB3 (UniProt O15347) | 0.071 | 0.038 | 0.083 | 0.163 | -0.007 | 0.068 | 0.001 | -0.019 | -0.003 | 0.016 | -0.012 | 0 | 0.006 | 0.011 | -0.014 | -0.083 | 0.011 | 0.202 | -0.016 | -0.008
GLUL (UniProt P15104) | 0.054 | 0.009 | -0.049 | -0.02 | 0.018 | 0.058 | -0.013 | -0.021 | 0.105 | -0.058 | -0.008 | -0.003 | 0.055 | -0.013 | -0.02 | -0.04 | -0.084 | -0.016 | -0.082 | 0.004
HIC2 (UniProt Q96JB3) | -0.073 | 0.123 | 0.024 | 0.218 | 0.065 | -0.07 | -0.03 | 0.143 | 0.015 | 0.088 | 0.039 | 0.028 | -0.005 | -0.093 | 0.131 | 0.009 | 0.123 | -0.005 | -0.035 | -0.033
H2AZ1 (UniProt P0C0S5) | -0.115 | 0.087 | -0.125 | 0.247 | 0.031 | -0.022 | 0.244 | 0.268 | 0.022 | 1.74 (active) | -0.051 | 0 | -0.174 | -0.01 | 0.75 (active) | -0.209 | 0.233 | 0.074 | 0.454 | -0.083
